Measurements taken from publication PMC4336329 (PLoS ONE, 2015).
Out of some 310,000 compounds screened, about 14,000 (4.5%) showed an effect of 50% or more. The effect is printed as a negative number. What follows is part of a selection rich in strong results, with near analogues and random picks from the rest.

molecular target: human ether-à-go-go-related gene (hERG) potassium channel (human, UniProt Q12809); experiment: primary screen, population patch clamp on CHO cells stably expressing hERG; higher = less effect of the substance
Sequence (Q12809 whole entry, looked up): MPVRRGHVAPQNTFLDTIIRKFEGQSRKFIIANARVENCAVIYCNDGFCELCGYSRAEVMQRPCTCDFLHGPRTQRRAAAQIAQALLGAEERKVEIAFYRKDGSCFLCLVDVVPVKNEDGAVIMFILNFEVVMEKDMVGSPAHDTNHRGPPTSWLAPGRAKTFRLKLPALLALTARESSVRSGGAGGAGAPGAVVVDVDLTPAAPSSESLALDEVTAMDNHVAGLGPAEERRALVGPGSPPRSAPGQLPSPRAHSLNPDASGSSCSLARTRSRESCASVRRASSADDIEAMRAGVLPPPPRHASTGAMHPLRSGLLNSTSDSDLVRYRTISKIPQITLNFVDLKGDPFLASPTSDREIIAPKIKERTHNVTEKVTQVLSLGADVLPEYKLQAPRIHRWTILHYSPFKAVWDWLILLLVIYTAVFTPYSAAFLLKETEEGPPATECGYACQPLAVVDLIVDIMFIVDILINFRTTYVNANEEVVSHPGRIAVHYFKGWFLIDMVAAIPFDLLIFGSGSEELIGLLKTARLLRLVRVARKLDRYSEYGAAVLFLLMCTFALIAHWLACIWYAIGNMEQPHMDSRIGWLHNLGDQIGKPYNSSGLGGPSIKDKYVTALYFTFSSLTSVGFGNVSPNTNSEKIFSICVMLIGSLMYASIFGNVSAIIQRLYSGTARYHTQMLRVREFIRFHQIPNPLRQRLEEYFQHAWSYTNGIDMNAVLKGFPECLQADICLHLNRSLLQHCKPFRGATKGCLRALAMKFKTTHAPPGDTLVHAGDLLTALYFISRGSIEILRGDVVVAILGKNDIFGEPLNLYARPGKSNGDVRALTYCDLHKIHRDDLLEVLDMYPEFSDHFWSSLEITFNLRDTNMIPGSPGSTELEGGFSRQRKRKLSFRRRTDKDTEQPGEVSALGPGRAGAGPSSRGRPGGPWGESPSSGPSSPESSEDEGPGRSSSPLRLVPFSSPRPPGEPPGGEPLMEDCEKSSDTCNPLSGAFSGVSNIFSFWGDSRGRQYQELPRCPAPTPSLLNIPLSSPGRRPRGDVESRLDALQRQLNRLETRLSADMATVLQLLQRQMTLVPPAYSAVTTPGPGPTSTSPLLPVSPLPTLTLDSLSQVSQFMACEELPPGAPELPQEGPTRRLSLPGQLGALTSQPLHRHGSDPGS
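Also: peak tail current of the secondary pulse compared with the same well before compound.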

SMILES | hERG current change (%, negative = inhibition) at 10uM
Cc1ccc(S(=O)(=O)NCCC(=O)OCC(=O)NC(=O)c2cccn2C)cc1 | -12.5%
Clc1ccccc1Nc1nnc(-c2ccncc2)s1 | -6.07%
COCCCN=Cc1c(C)[nH]n(-c2ccc(Br)c(C)c2)c1=O | -9.32%
CCOC(=O)C(CCCOc1ccccc1)C(=O)OCC | -14.3%
CC(C)COC(=O)Nc1ccccc1C(=O)N1CCOCC1 | 9.75%
O=C(C1=C[C@H](C2CCCCC2)C[C@H](OCCCCO)O1)N1CCN(Cc2ccc3c(c2)OCO3)CC1 | -56.5%
CC(=O)Nc1ccc(NC(=O)C2CCN(C(=O)C3CC(=O)N(c4ccc(C)cc4)C3)CC2)cc1 (stereo not shown) | 12.4%
O=C(c1cnc(-c2ccc(Cl)cc2)s1)c1ccc(Cl)cc1Cl | 5.71%
O=C(C1CC1)N1CCN(C(c2ccccc2)c2ccccc2)CC1 | 6.33%
COCCCNC(=O)c1ccc(Cn2c(=O)c3ccccc3n(CC(=O)NCc3ccco3)c2=O)cc1 | 6.71%
CC(Sc1nnc(-c2ccncc2)n1C)C(=O)NCC1CCCO1 (stereo not shown) | 4.42%
Cc1cc(OCC(=O)Nc2cnn(CCCC(=O)O)c2)ccc1Cl | 18%
COC(=O)c1ccc(CSc2nnc(NC(C)C)s2)o1 | 29.8%
COc1ccc(-c2nc(CN3CCN(C(=O)c4ccco4)CC3)c(C)o2)cc1OC | 1.8%
Cc1[nH]c2ccccc2c1C(=O)CN1CC(C)CC(C)C1 (stereo not shown) | 0.738%
Cc1nc(NCCCO)c(C#N)c2c1COC(C)(C)C2 | -15%
O=C(Nc1cc([N+](=O)[O-])ccc1N1CCCC1)c1cccs1 | -65.4%
O=C(COc1ccc2ccccc2c1)N1CCN(Cc2ccncc2)CC1.O=C(O)C(=O)O | -33.9%
COc1ccc(CNC(=O)C2CCCN(c3ncnc4c3nc3n4CCCCC3)C2)cc1 (stereo not shown) | -37.6%
CCCCc1cc(=O)oc2c(C)c(OCC(=O)N3CCCC3)ccc12 | -64.8%
O=C(Nc1nccs1)c1ccc(COc2ccccc2Br)o1 | -6.85%
N#CC(C#N)=C1C=CC=CN1/C(=C\c1ccco1)C(=O)c1ccc(-c2ccccc2)cc1 | 3.14%
COc1cc(-c2nn3c(-c4cccc(C)c4)nnc3s2)cc(OC)c1OC | 13.1%
O=C(N[C@H]1CCC(=O)N([C@H](CSc2ccccc2)Cc2ccccc2)CC1)OCc1ccccc1 | -37.6%
COc1ccc(Cl)cc1C(=O)C1CCCN(Cc2cnc(C)s2)C1 (stereo not shown) | -38.1%
CCC(=O)N1CCN(c2ccnc3cc(Cl)ccc23)CC1 | -63.6%
O=C(CN1C(=O)COc2ccccc21)NCCN1CCOCC1 | 11.3%
CCn1c(NCc2ccco2)nc2ccccc21 | 2.38%

SMILES | hERG current change (%, negative = inhibition) at 10uM
CCc1ccc(N(CC(=O)Nc2ccccc2C(=O)N2CCCC2)S(C)(=O)=O)cc1 | -10.6%
COc1cccc(NC(=S)N(CCN(C)C)Cc2cccs2)c1 | -10.5%
CCOC(=O)c1c(N)n(Cc2ccccc2)c2nc3ccccc3nc12 | -29.6%
c1ccc(-c2cnc(-c3ccccn3)nn2)cc1 | 18.6%
O=[N+]([O-])c1ccc(CN2CCOCCOCCN(Cc3ccc([N+](=O)[O-])cc3)CCOCC2)cc1 | -77.8%
CCN(Cc1ccccc1)C(=O)C1CCN(Cc2ccc(OC)c(OC)c2OC)CC1.O=C(O)C(=O)O | -43.4%
CCN(CC)c1ccc(/C=C/c2ccc3ccc(OC)cc3[n+]2CC)cc1.[I-] | -82%
O=C(COc1ccccc1)N1CCN(C/C=C/c2ccccc2)CC1 | -58.1%
CS(=O)(=O)N(CC(=O)N1CCN(Cc2ccccc2)CC1)c1ccccc1F | -5.93%
NC(N)=NS(=O)(=O)c1ccc(N/C=C/C(=O)c2ccc(Cl)c(Cl)c2)cc1 | 17.3%
N/C(Cc1ccc([N+](=O)[O-])cc1)=N\OC(=O)COc1ccc2ccccc2c1 | -14.4%
Cc1ccc(S(=O)(=O)c2ncccc2[N+](=O)[O-])cc1 | -64%
COc1ccc(CN2C(=NC(=O)CCC3CCCC3)SC3CS(=O)(=O)CC32)cc1 (stereo not shown) | 19.7%
CCOc1ccccc1C1CC(c2ccc(F)cc2)Nc2nc(N)nn21 (stereo not shown) | -48.1%
CCn1c(=O)cc(SCC(=O)N2CCN(c3ccccc3OC)CC2)c2ccccc21 | -52%
Nn1c(SCC(=O)Nc2ccc(F)cc2)nnc1-c1ccccn1 | -53.6%
Cc1c(NC(=O)CSc2n[nH]c(-c3ccccc3)n2)c(=O)n(-c2ccccc2)n1C | 3.93%
Cc1ccc(SC[C@H](Cc2ccccc2)N2CC[C@@H](C)CCC2=O)cc1 | -28.7%
Cl.Fc1ccc(COc2ccc(Br)cc2CNCc2ccncc2)cc1 | -74.7%
CN(C)CCCN(C(=O)c1ccc2c(c1)CCCC2)c1nc2c(F)cccc2s1.Cl | -70%
CCOc1ccc(NC(=O)CN(C)C(=O)c2cccnc2Sc2ccc(C)c(C)c2)cc1OCC | 0.0885%
CC1Sc2ccc(S(=O)(=O)NCc3ccccc3)cc2NC1=O (stereo not shown) | 1.74%
CN(C)S(=O)(=O)c1ccc(NC(=O)CSc2nc3ccccc3n2-c2ccccc2)cc1 | 24.2%
CC(NC(=O)C1CCN(S(=O)(=O)c2ccc(Br)s2)CC1)c1ccccc1 (stereo not shown) | -0.752%
Cc1cccc(NC(=O)CSCC(=O)Nc2cc(S(=O)(=O)N3CCOCC3)ccc2OC(C)C)c1 | -87.2%
c1ccc2c(CCNc3ncnc4nc[nH]c34)cccc2c1 | -6.53%
Cc1cccc(CN2CCN(C3CCCC3)C(CCO)C2)n1 (stereo not shown) | 3.1%
